Screening results: PubChem BioAssay, National Center for Advancing Translational Sciences (NCATS)
This is a sample that favours compounds with a hit; in the whole collection about 3.7% have one here.
RE007 growth inh: less growth of the S. pombe RE007 Vpr strain; S. pombe RE007 Vpr strain, BacTiter-Glo ATP luminescence, 24 h; Potency, µM (highest dose often 92.2 µM), for the others: at the top dose activity change, negative = less growth, most hits filed as inhibitors; actives 0.21% (n = 360,000); active = well fitted falling curve with a large enough effect; inconclusive = small, poorly fitted or top-dose-only effect; inactive = no such curve, though single readings can be large or run the other way; note: nearly all actives have a fitted effect of over 50% in size
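Fission yeast strain RE007, carrying one chromosomally integrated HIV-1 vpr copy, was seeded at OD 0.01 in PMG+AL medium with 23 nL pinned compound. After 24 h at 30 °C and 99% humidity, viability was read by BacTiter-Glo luminescence.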
FMDV antiviral: foot and mouth disease virus antiviral activity; FMDV antiviral cell-based qHTS; Potency, µM (top dose mostly 57.9 µM), inactives show top-dose activity change, negative = inhibition, hits mostly inhibitors; actives 1.2% (n = 410,000); calls by dose curve; tested in HEK293T cells; note: read-out not given here; nearly all actives have a fitted effect of over 45% in size
Tb PYK inh: blocks Trypanosoma brucei pyruvate kinase; TbPYK enzyme, Kinase-Glo Plus ATP luminescence, 45 min; Potency, µM (titrated, usually from 76.8 µM), without a hit: top-dose activity, negative = inhibition, usual class: inhibitors; AID 624173; Q57TT1; actives 0.12% (n = 410,000); note: nearly all actives have a fitted effect of over 50% in size
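Quantitative HTS: titrated library compounds versus trypanosomal pyruvate kinase in TEA buffer (pH 7.2) containing KCl, MgCl2, BSA and Tween-20. Reactions were initiated with ADP, 130 uM final. Kinase-Glo Plus luminescence was read after 45 min at RT.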
Sm TGR inh: blocks Schistosoma mansoni thioredoxin glutathione reductase; Potency, µM (highest dose often 114 µM), for inactives: at the highest dose activity change, negative = inhibition, usual class: inhibitors; Q962Y6; purified TGR, DTNB reduction, TNB absorbance 405 nm; AID 485364; actives 3% (n = 360,000); note: nearly all actives have a fitted effect of over 60% in size
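First, TGR (20 nM dispensed) and NADPH were mixed with compound. Second, a 15 min room-temperature incubation followed. Third, further NADPH and then DTNB were added to start the reaction. Finally, TNB absorbance was monitored kinetically.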
An asterisk follows results filed as active; ? = inconclusive; . = no result given; ! = a repeat was not active. Unless noted, calls come from the whole dose curve; as a rule, active = well fitted curve in the direction sought with a large enough effect; inconclusive = small, poorly fitted or top-dose-only effect, or another doubt; inactive = no such curve, though single readings can be large; an effect the other way counts as inactive or inconclusive. % is set by controls: 0 for no effect and ±100 for the full control effect; potency is the fitted concentration of half-maximal effect.

SMILES | RE007 growth inh | FMDV antiviral | Tb PYK inh | Sm TGR inh
CCCCC(=O)Nc1nnc(S(=O)(=O)N(CC)c2cc(C)cc(C)c2)s1 | . | -2% | 1% | 7%
O=C(Nc1cc(F)ccc1F)N1CCN(c2ccnc3cc(Cl)ccc23)CC1 | -1% | 32µM* | -7% | -1%
Cc1ccc(NC(=O)CCN2C(=O)c3ccccc3Sc3ncccc32)cc1 | -14% | -2% | -6% | 13µM*
O=C(Cn1nc(N2CCN(c3ccccc3)CC2)ccc1=O)NCc1cccc(Cl)c1 | . | -27% | 3% | -5%
COC(=O)c1ccc(/C=C2/SC(=S)N(CCCC(=O)Nc3ccccn3)C2=O)cc1 | -10% | -4% | 10% | 5%
COc1cc(C2C3=C(CCCC3=O)Nc3ccc4ncccc4c32)ccc1O (centres undefined) | -15% | 25% | -19% | -8%
O=C(CSc1ccc2nnc(CCNS(=O)(=O)c3ccccc3)n2n1)Nc1ccccc1C(F)(F)F | . | 15% | 3% | -12%
N[C@H](C(=O)O)[C@@H]1[C@@H](C(=O)O)C1(F)F | . | -1% | . | .
Cn1c2ccccc2c2c(C(=O)N3CCN(c4ccc(F)cc4)CC3)cn(C3CCCCC3)c(=O)c21 | . | 11% | 2% | 5%
Cc1cc(-c2ccnc(-n3ncc(C(=O)N(C)CC(O)c4ccccc4)c3C)n2)c(C)s1 (centres undefined) | . | 36% | . | .
CCCCN(C)C(=O)C1CCN(c2ccc(S(=O)(=O)N3CCOCC3)cc2[N+](=O)[O-])CC1 | 5% | -12% | -8% | 45µM*
O=C(NP(=O)(N1CCCC1)N1CCCC1)C1=C(N2CCOCC2)/C(=C/c2cccc([N+](=O)[O-])c2)CC1 | -15% | -10% | -4% | 18µM*
COc1ccc([C@H]2C=C(C(=O)O)O[C@@H](OCc3ccc(CO)cc3)C2)cc1 | 9% | 7% | -1% | ?
O=C(Cn1sc2ccccc2c1=O)Nc1ccc(F)cc1 | -44% | -13% | ? | .
Nc1nc(-c2ccc(Br)cc2)cs1 | -18% | -6% | -7% | -15%
O=C(O)/C=C/C(=O)Nc1ccc(Oc2ncnc3cc(Cl)ccc23)nc1 | 32µM* | 12% | 3% | 8.9µM*
Oc1cncc(Cc2ccccc2)c1 | 23% | 1% | 0% | 32µM*
CN(C(=O)c1oc(=O)c2ccccc2c1-c1ccccc1)c1cccc(Cl)c1 | . | -19% | -4% | 1%
Cc1ccc(-n2c(CNc3ccc(C)c(Cl)c3)n[nH]c2=S)cc1 | 1% | -13% | 4.5µM* | 0%
CCOC(=O)Cc1csc(NC(=O)NC2(C(F)(F)F)Oc3ccccc3O2)n1 | 0% | -20% | -5% | 14µM*
COC(=O)c1ccc(Cl)cc1NC(=O)Nc1nnc(N(C)Cc2ccccc2)s1 | . | -18% | -11% | 20%
O=C1CCCC/C1=C/Nc1cccc(C(F)(F)F)c1 | 5% | 37% | 1% | .
COc1ccc(-c2cc(C(F)(F)F)n3ncc(C(=O)NCC4CCCO4)c3n2)cc1 (centres undefined) | 21% | 0% | -4% | -7%
COc1ccc(NC(=S)N/C(=N/CS(=O)(=O)c2ccccc2)c2ccccc2)cc1 | 0% | . | -5% | 40µM*
O=C(O)COCC(=O)N1CCCN(c2ccc(C(F)(F)F)cn2)CC1 | 6% | -12% | -16% | 40µM*
SMILES | RE007 growth inh | FMDV antiviral | Tb PYK inh | Sm TGR inh
COc1ccc2cc(-c3ccsc3)ncc2c1 | -14% | 38% | -4% | 40µM*
CCN(CC)CCCNC(=O)c1ccccc1C | 8% | -12% | -18% | 2%
CC(C)(C)c1ccc(/C=C(\c2nc3ccccc3[nH]2)S(=O)(=O)c2ccccc2)cc1 | 7% | 20µM* | 7% | .
CC(=O)c1ccc(NC(=S)NCc2cccnc2)cc1 | 7% | 16% | -3% | 40µM*
COc1cccc(-n2c(CN3CCN(Cc4ccccc4)CC3)nc3ccc([N+](=O)[O-])cc3c2=O)c1 | . | . | . | -22%
CNC(=S)N/N=C(\C)c1ccc(C(C)(C)C)cc1 | 0% | 2% | 4% | 3%
O=C(NCC1Cc2cc(F)cc(-c3cnccn3)c2O1)c1cccc(Cl)c1 (centres undefined) | . | -12% | . | .
Cc1cc(C)c2oc(C(=O)Nc3sc4c(c3C(=O)NCc3ccco3)CCCC4)cc(=O)c2c1 | . | -8% | 0% | 6%
O=C(NCCc1ccc(Cl)cc1)c1ccc(CS(=O)Cc2ccc(Cl)cc2)o1 (centres undefined) | 0% | -29% | 0% | -21%
CCOC(=O)C(N)CSC1CC(=O)N(c2ccc(OC)cc2)C1=O (centres undefined) | -6% | -10% | 4% | 32µM*
O=C(NCc1nnc2n1CCN(Cc1cccc(C(F)(F)F)c1)CC2)c1ccncc1 | . | -12% | . | .
COc1ccc(N2C(=O)C(Cl)=C(Nc3c(C)n(C)n(-c4ccccc4)c3=O)C2=O)cc1 | -3% | . | -21% | 0.89µM*
